This note sets out measurements from ChEMBL document CHEMBL1157539, “Thousands of chemical starting points for antimalarial lead identification” (Nature, 2010).

The subject of this assay is HepG2. Description: GSK_TCMDC: Percent inhibition of human HepG2 cell line. Test compounds present at 10uM. It counts as functional.
The Inhibition is the share of the control response that was lost under treatment. `O=C(O)C(F)(F)F.c1cncc(CCNCc2cccc(-c3ccc(-c4nc5ccccc5[nH]4)s3)c2)c1` registered an Inhibition of 8%.

In turn, `CN(C)CC(O)C(c1ccccc1)c1ccc(Cl)cc1.O=C(O)CCC(=O)O` (stereo unspecified) had an Inhibition of 4%.

In turn, `CCCCOc1cc2ncc(C(=O)OCC)c(O)c2cc1OCCCC` came in with an Inhibition of 0%.

`CN(CCC(O)c1ccc(Cl)c(Cl)c1)CC1CC1C(=O)c1ccccc1` (stereo unspecified) had an Inhibition of 11%.

`O=C(Nc1ccccc1-c1nc2ccccc2s1)C(Cl)(Cl)Cl` registered an Inhibition of 12%.

Molecule `CCCC(CNCc1cccc(C)c1)CNc1cc(=O)c2ccccc2[nH]1` (stereo unspecified) came in with an Inhibition of 0%.

In turn, `COc1ccc(Nc2nccc(NCCNC(=O)Nc3cc(C)ccc3C)n2)cc1` had an Inhibition of 10%.

`Cc1cc(N(CCN2CCCCC2)CCN2CCCCC2)nc(Nc2ccc(Cl)cc2)n1.Cl` registered an Inhibition of 19%.

Regarding `CC(=O)N(Cc1nc(-c2cc(Cl)c(Cl)s2)cs1)c1c(C)cccc1C`, the Inhibition was 5%.

`Cc1sc2ccc(Cl)cc2c1S(=O)(=O)Nc1ccc2nccc(N3CC(C)NC(C)C3)c2c1.Cl` (stereo unspecified) showed an Inhibition of 17%.

In the case of `CCc1sc(CN(CCCNc2cc(=O)c3ccccc3[nH]2)Cc2sc(CC)c(Br)c2-c2ccsc2)c(-c2ccsc2)c1Br.Cl`, the Inhibition was found to be 10%.

Molecule `Cc1cc(N2CCCC2)nc(Nc2ccc(NC(=O)c3cccc(F)c3)cc2)n1` displayed an Inhibition of 39%.

`CCN(CC)CCNc1nccc(N(C)c2ccc(NC(=O)Nc3cc(C(F)(F)F)ccc3F)cc2)n1.O=C(O)C(F)(F)F` came in with an Inhibition of 74%.

On to `COc1cccc(C(=O)Nc2ccc(Nc3nc(C)cc(N(C)C)n3)cc2)c1`, for which the Inhibition came out at 1%.

`CS(=O)(=O)O.FC(F)(F)COc1ccc(CCNCCCCNCCc2ccc(OCC(F)(F)F)c3ccccc23)c2ccccc12` yielded an Inhibition of 100%.

In the case of `CCCCC(CC)NC(=O)[C@H]1CNCCN1C(=O)CCCc1ccccc1.O=C(O)C(F)(F)F` (stereo partly specified), the Inhibition worked out at 5%.

`Cc1cc(CN2CCC(Nc3ncc(-c4ccsc4)c4nc(C(F)(F)F)ccc34)CC2)no1.Cl` displayed an Inhibition of 8%.

In the case of `COc1ccc2[nH]ccc(=NN=Cc3ccccc3F)c2c1`, the Inhibition was 23%.

As for `Cc1onc(-c2ccc(Cl)cc2)c1-c1ccnn1S(=O)(=O)c1ccc(Cl)cc1`, the Inhibition came to 0%.

On to `O=C(O)C(F)(F)F.OCC1CCN(Cc2ccc(-c3ccc(-c4nc5cc(C(F)(F)F)ccc5[nH]4)s3)cc2)CC1`, for which the Inhibition turned out to be 35%.

As to `Cc1cn(CC(=O)Nc2cccc(-c3cccc(-c4nc5cccc(C)c5[nH]4)c3)c2)c(=O)[nH]c1=O`, the Inhibition is listed as 2%.

`O=C(N[C@@H](Cc1ccccc1)C(=O)O)c1cc(-c2ccc(F)cc2)no1.O=C(N[C@@H](Cc1ccccc1)C(=O)O)c1conc1-c1ccc(F)cc1` came in with an Inhibition of 0%.

On to `FC(F)(F)c1cccc(-c2cc(NCCCn3ccnc3)nc(-c3ccncc3)n2)c1`, for which the Inhibition is listed as 50%.

With `CCn1c(-c2cc(C)on2)nc2cnc(Oc3ccc(C(=O)N4CC(=O)N(C)C4C(C)(C)C)cc3)cc21` (stereo unspecified), the Inhibition is reported as 44%.

Molecule `CCc1n[nH]c(C(=O)Nc2cccc(N3CCCC3)c2)c1C` had an Inhibition of 15%.

For `Oc1ccc(Nc2nc(NCc3ccccc3)c3ccccc3n2)cc1`, the Inhibition stood at 33%.
